Some test systems named below: SK-MEL-2 melanoma; EKVX NSCLC; SN12C renal; UO-31 renal; TK-10 renal; ACHN renal; CAKI-1 renal; A498 renal; CCRF-CEM leukemia; MOLT-4 leukemia; SR leukemia; RPMI-8226 leukemia; OVCAR-8 ovarian; OVCAR-5 ovarian; OVCAR-4 ovarian; SK-OV-3 ovarian; IGROV1 ovarian; OVCAR-3 ovarian; HS 578T breast; NCI/ADR-RES ovarian.
What all share (experiment): NCI-60 one-dose screen, 48 h (100 = growth as untreated, 0 = no growth, -100 = all killed)
What all share (conditions): 10 µM unless noted

Structures are written as SMILES. About 83,000 compounds went through this panel and 20% of them were active in at least one assay; those are over-represented in the sample as a whole.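 Testing used 96-well plates and a 48-hour single-concentration exposure. Example: -40 means 40% of the starting cells died.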 A number with no mark means an inactive call. Activity calls are given as the source filed them. Rule for the calls: active = growth percent below 10; inactive = the rest.

Regarding `C=C1C(=O)O[C@H]2[C@H]1CC/C(Cn1cc(-c3ccccc3C(F)(F)F)nn1)=C\CC[C@@]1(C)O[C@@H]21`, the growth in the test on SK-MEL-2 melanoma was -42.2% (active); in the test on EKVX NSCLC, -78.6% (active); in the test on SN12C renal it was -35.3% (active); with UO-31 renal, -94.5% (active); in the test with TK-10 renal, -50.1% (active); in the test on ACHN renal, -85.4% (active). Moreover, the growth in the test on CAKI-1 renal was -48.8% (active); with A498 renal, 25.9%; in the test with CCRF-CEM leukemia, -28.5% (active); with MOLT-4 leukemia, -11.7% (active); in the test on SR leukemia, 2.59% (active); in the test on RPMI-8226 leukemia it was -29.4% (active). The growth is -27.1% (active) with OVCAR-8 ovarian; -18.6% (active) in the test with OVCAR-5 ovarian; -19% (active) in the test with OVCAR-4 ovarian; 79.1% in the test with SK-OV-3 ovarian; -21.4% (active) with IGROV1 ovarian; -93.8% (active) in the test on OVCAR-3 ovarian. Further, the figures for the growth in the test on HS 578T breast and with NCI/ADR-RES ovarian were 39.1% and 19.6%, respectively.
`COc1cc(-n2nc(C(=O)Nc3ccc(C(=O)O)cc3)nc2-c2ccccc2)cc(OC)c1OC`: the growth is 106% in the test with SK-MEL-2 melanoma; 53% with EKVX NSCLC; 82.1% with SN12C renal; 58.6% in the test with UO-31 renal; 79.1% with TK-10 renal; 36.1% with ACHN renal. Also, the growth is 52.2% with CAKI-1 renal; 62.9% with A498 renal; 89% in the test with CCRF-CEM leukemia; 95.8% with MOLT-4 leukemia; 118% with SR leukemia; 108% in the test with RPMI-8226 leukemia. Besides, the growth in the test on OVCAR-8 ovarian was 86.3%; in the test on OVCAR-5 ovarian, 86.3%; in the test on OVCAR-4 ovarian, 110%; in the test on SK-OV-3 ovarian it was 64.3%; in the test with IGROV1 ovarian it was 51%; in the test with OVCAR-3 ovarian, 94.4%. The growth in the test with HS 578T breast was 97.5%; with NCI/ADR-RES ovarian, 89.1%.
On to `CCC#CC[C@H]1C/C=C2/C(=O)C=C[C@@H]2C/C=C\CCCC(=O)O1`, for which the growth in the test on SK-MEL-2 melanoma was 8.9% (active); in the test on EKVX NSCLC, 23.7%; in the test on SN12C renal it was 0.755% (active); in the test on UO-31 renal it was -82.7% (active); in the test on TK-10 renal, -1.68% (active); with ACHN renal it was -86.8% (active). Also, the growth in the test with CAKI-1 renal is 18.2%; in the test on A498 renal, 46.5%; in the test with CCRF-CEM leukemia, 9.12% (active); in the test on MOLT-4 leukemia, 7.42% (active); in the test with SR leukemia, 5.38% (active); in the test with RPMI-8226 leukemia, 4.15% (active). The growth in the test on OVCAR-8 ovarian was 13.6%; with OVCAR-5 ovarian it was 18.4%; with OVCAR-4 ovarian it was 40.1%; in the test on SK-OV-3 ovarian it was 26.5%; with IGROV1 ovarian, 7.74% (active); in the test on OVCAR-3 ovarian, 6.81% (active). Further, the values for the growth in the test on HS 578T breast and with NCI/ADR-RES ovarian were 40.2% and 22.7%, respectively.
As to `Nc1nn2cc(-c3ccc(Cl)s3)nc2c2ccccc12`, the growth was 49.9% in the test with SK-MEL-2 melanoma; 86.7% in the test with EKVX NSCLC; 91.9% with SN12C renal; 67.1% in the test with UO-31 renal; 113% in the test on TK-10 renal; 79.6% with ACHN renal. Moreover, the growth is 74.6% in the test with CAKI-1 renal; 59.5% in the test on A498 renal; 76.8% in the test with CCRF-CEM leukemia; 44.4% in the test with MOLT-4 leukemia; 49.7% with SR leukemia; 92% in the test on RPMI-8226 leukemia. For the same molecule, the growth was 105% in the test with OVCAR-8 ovarian; 79.1% in the test on OVCAR-5 ovarian; 87.5% with OVCAR-4 ovarian; 103% in the test on SK-OV-3 ovarian; 44.7% in the test with IGROV1 ovarian; 77.8% with OVCAR-3 ovarian. Also, the growth with HS 578T breast was 96.7%; in the test on NCI/ADR-RES ovarian, 86.7%.
As for `Clc1nc(Cl)c2ncn(C/C=C/Cn3cnc4c(Cl)nc(Cl)nc43)c2n1`, the growth is 96.5% in the test on SK-MEL-2 melanoma; 86.6% in the test on EKVX NSCLC; 96.5% with SN12C renal; 5.99% (active) in the test with UO-31 renal; 79.9% in the test on TK-10 renal; 90% in the test with ACHN renal. The growth is -60% (active) in the test on CAKI-1 renal; 90.2% with A498 renal; 18.2% in the test on CCRF-CEM leukemia; 80.8% in the test on MOLT-4 leukemia; -14.2% (active) in the test on SR leukemia; -17.3% (active) in the test on RPMI-8226 leukemia. In addition, the growth in the test on OVCAR-8 ovarian was 7.73% (active); in the test on OVCAR-5 ovarian, 112%; in the test on OVCAR-4 ovarian, 94.6%; with SK-OV-3 ovarian it was 103%; in the test with IGROV1 ovarian it was 17.7%; with OVCAR-3 ovarian, 60.5%. Moreover, the growth with HS 578T breast is 46.3%; in the test on NCI/ADR-RES ovarian, 99%.
`COc1cc(C(=O)CCCl)ccc1O`: the growth with SK-MEL-2 melanoma is 114%; in the test with EKVX NSCLC, 93.7%; in the test with SN12C renal it was 95.6%; in the test on UO-31 renal, 90.9%; with TK-10 renal it was 109%; in the test on ACHN renal it was 96.9%. For the same molecule, the growth in the test on CAKI-1 renal was 90.2%; with A498 renal it was 106%; in the test with CCRF-CEM leukemia it was 106%; in the test on MOLT-4 leukemia it was 99.5%; in the test with SR leukemia, 96.9%; in the test on RPMI-8226 leukemia, 92%. Further, the growth in the test on OVCAR-8 ovarian is 102%; in the test with OVCAR-5 ovarian it was 92.7%; in the test on OVCAR-4 ovarian it was 98.8%; in the test with SK-OV-3 ovarian, 111%; in the test with IGROV1 ovarian it was 104%; in the test with OVCAR-3 ovarian, 102%. Besides, the growth was 101% with HS 578T breast and 94.6% in the test on NCI/ADR-RES ovarian.
On to `O=S(=O)(NCCCNc1cc(-c2cn(-c3ccccc3)nc2-c2cccc(O)c2)ccn1)c1cccc(F)c1`, for which the growth was 66.3% in the test with SK-MEL-2 melanoma; 39% with EKVX NSCLC; 65.9% in the test with SN12C renal; 35.6% with UO-31 renal; 58.9% in the test with TK-10 renal; 43.7% in the test with ACHN renal. Also, the growth in the test with CAKI-1 renal was 41%; in the test with A498 renal, 46.6%; with CCRF-CEM leukemia it was 36.3%; in the test on MOLT-4 leukemia it was 31%; in the test on SR leukemia, 35%; with RPMI-8226 leukemia, 32%. For the same molecule, the growth with OVCAR-8 ovarian is 39.8%; in the test on OVCAR-5 ovarian, 68.3%; in the test on OVCAR-4 ovarian it was 50.2%; with SK-OV-3 ovarian it was 72%; in the test on IGROV1 ovarian, 53.8%; in the test on OVCAR-3 ovarian, 65.6%. Further, the growth was 41.7% in the test with HS 578T breast and 49.3% in the test on NCI/ADR-RES ovarian.

(Values after PubChem BioAssay (NCI).)
